The target in one assay is Albumin (Bos taurus) (UniProt P02769). Briefly: compounds binding labelled BSA control protein – biochemical, small-molecule microarray, Alexa647 label, 635/667 nm fluorescence, artefact control for SMM control protein annotation, profiling panel (AID 1118).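 Further: score merges 667 nm emission intensity and signal-to-noise per printed compound spot.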 The conditions noted are these: BSA-A647 binding, fluorescence 635 nm, higher = more signal.
The nature of assay [1]: probe aXIP binding to arrayed compounds – biochemical, NeuroSMM set, 635/667 nm fluorescence, primary screen (AID 1119).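 Further: probe is the protein aXip251-270 applied at 1 µg/mL to compound-printed slides; binding of probe to printed compounds measured as 667 nm fluorescence plus signal to noise.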 The conditions noted are these: small-molecule microarray, higher = more signal, called active from +8 up or from −8 down.
Assay [2] in a line: probe aNOTCH3 binding on compound microarray – biochemical, small-molecule microarray, 635/667 nm fluorescence, primary screen (AID 1120).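 Further: probe is a biotin-tagged antibody raised against NOTCH3 rather than NOTCH3 protein; score merges spot fluorescence near 667 nm with spot signal to noise.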 Particulars: higher = more signal.
Assay [3] in a line: probe aNOTCH2 binding on compound microarray – biochemical, small-molecule microarray, 635/667 nm fluorescence, primary screen (AID 1121).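 Further: score merges feature fluorescence read at 667 nm with its signal to noise.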 The conditions noted are these: higher = more signal.
The target of assay [4] is Carbonic anhydrase 2 (Homo sapiens) (UniProt P00918). Put plainly: compounds binding carbonic anhydrase 2 – biochemical, small-molecule microarray, Alexa647-labelled CAII, profiling panel (AID 1122). The conditions noted are these: CAII-A647 binding fluorescence, higher = more signal.
A short description of assay [5]: COS7 lysate on small-molecule microarray, probe aHis, 635 nm (AID 1123).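 Further: z-score combines 667nm fluorescence intensity with signal-to-noise per printed compound spot.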 The conditions noted are these: COS7 cell lysate, fluorescence, higher = more signal.
Assay [6] can be described thus: probe aLAP1 signal on lysate-treated microarray – cell lysate, small-molecule microarray, COS7 lysate, primary screen (AID 1124).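 Further: lysate comes from COS7 cells expressing LAP1 and is applied at 0.3 µg/mL; score merges spot fluorescence near 667 nm with signal-to-noise over triplicate slides.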 Particulars: probe aLAP1, fluorescence, higher = more signal.
The subject of a further assay is Sam68 (KHDRBS1). Put plainly: compounds binding KHDRBS1 protein – biochemical, small-molecule microarray, 635 nm fluorescence, primary screen (AID 1125).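 Further: score merges 667 nm channel intensity with signal to noise over triplicate slides.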 The conditions noted are these: higher = more signal.
Assay [7] relates to Chordin-like protein 2 (CHRDL2). Briefly: compounds binding chordin-like 2 – biochemical, small-molecule microarray, 635 nm fluorescence, primary screen (AID 1126).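 Further: printed compound slides probed with Chrdl2 protein at 4 µg/mL for 1 h at 4 C; score merges 667 nm emission intensity with signal to noise over three replicate slides.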 Particulars: fluorescence 635 nm, higher = more signal.
In assay [8] the target is Concanavalin-A (Canavalia ensiformis) (UniProt P02866). Put plainly: compounds binding concanavalin A lectin – biochemical, small-molecule microarray, Alexa647 label, 635 nm, artefact control for SMM control protein annotation, primary screen (AID 1127).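 Further: z combines 667 nm emission intensity with signal-to-noise across three replicate slides.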 The conditions noted are these: ConA-A647 binding fluorescence, higher = more signal.
Assay [9] can be described thus: compounds binding Alexa647 anti-His antibody – biochemical, small-molecule microarray, 635 nm fluorescence, artefact control for SMM control protein annotation, primary screen (AID 1128).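 Further: score merges feature fluorescence with signal-to-noise for each printed compound spot.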 The conditions noted are these: higher = more signal.
For assay [10], the system named is Human papillomavirus type 1a E7 protein (residues 1-88). Put plainly: HPV1a E7 small-molecule binders, primary screen, biochemical, small-molecule microarray, residues 1-88, 635 nm (AID 1129). The conditions noted are these: small-molecule microarray binding, fluorescence 635 nm; higher = more signal.
In assay [11] the target is Focal adhesion kinase 1 (Homo sapiens) (UniProt Q05397). Put plainly: PTK2 protein binding on printed compound slides – biochemical, small-molecule microarray, 635/667 nm fluorescence, BSA, DTT, primary screen (AID 1130).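 Further: composite of spot emission at 667 nm and signal to noise over triplicate slides.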 The conditions noted are these: 635 nm fluorescence, higher = more signal.
Assay [12] deals with Fibrinogen (Alexa647-labelled). Put plainly: Alexa647-fibrinogen binding to printed small molecules – biochemical, small-molecule microarray, 635/667 nm fluorescence, artefact control for SMM control-protein annotation, profiling panel (AID 1131).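 Further: z-score merges 667 nm fluorescence with per-spot signal-to-noise over triplicate slides.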 The conditions noted are these: fibrinogen-A647 binding fluorescence, higher = more signal.
Assay [13] concerns the target Follistatin (Homo sapiens) (UniProt P19883). Briefly: FST protein binding to printed compounds – biochemical, small-molecule microarray, 635/667 nm fluorescence, primary screen (AID 1132). Particulars: 635 nm fluorescence, higher = more signal.
Assay [14] deals with Fibroblast growth factor 2 (Homo sapiens) (UniProt P09038). Briefly: basic fibroblast growth factor binding to printed compounds – biochemical, small-molecule microarray, 635/667 nm fluorescence, primary screen (AID 1133). The conditions noted are these: FGF2, fluorescence 635/667, higher = more signal.
Assay [15] can be described thus: JC-1 mitochondrial potential readout, lung cancer cells – cell-based, A549, JC-1 fluorescence, basal, 24 h, 100 nL, profiling panel (AID 1138).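 Further: A549 lung adenocarcinoma cells under basal conditions with no added stimulus; test concentration not given here.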 Particulars: higher = more signal.
The subject of the next assay is Lefty1. Put plainly: Lefty1 protein binding to printed compounds – biochemical, small-molecule microarray, 635/667 nm fluorescence, primary screen (AID 1139). Particulars: fluorescence 635/667, higher = more signal.
Assay [16] deals with wheat germ agglutinin (Triticum aestivum), Alexa647-labelled. Put plainly: Alexa647-WGA lectin binding to printed small molecules – biochemical, small-molecule microarray, 635/667 nm fluorescence, artefact control for SMM control-protein annotation, profiling panel (AID 1140).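 Further: score merges 667 nm feature emission with signal to noise over triplicate slides.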 The conditions noted are these: WGA-A647 binding, 635 nm fluorescence, higher = more signal.
Assay [17] concerns the target Luciferin 4-monooxygenase (Photinus pyralis) (UniProt P08659). Put plainly: inhibition of purified Photinus pyralis luciferase – biochemical, luminescence, purified enzyme, 2006 set, primary screen (AID 1141).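 Further: cell-free assay with purified firefly luciferase at 100 ng per well in PBS; test concentration not given here.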 Particulars: purified firefly luciferase, SteadyGlo luminescence, 30 min; higher = more signal, called active from +8 up or from −8 down.

Molecules are shown by their SMILES. Activity calls are given as the source filed them.

Sequence of Focal adhesion kinase 1 (Homo sapiens) (Q05397 whole entry, looked up): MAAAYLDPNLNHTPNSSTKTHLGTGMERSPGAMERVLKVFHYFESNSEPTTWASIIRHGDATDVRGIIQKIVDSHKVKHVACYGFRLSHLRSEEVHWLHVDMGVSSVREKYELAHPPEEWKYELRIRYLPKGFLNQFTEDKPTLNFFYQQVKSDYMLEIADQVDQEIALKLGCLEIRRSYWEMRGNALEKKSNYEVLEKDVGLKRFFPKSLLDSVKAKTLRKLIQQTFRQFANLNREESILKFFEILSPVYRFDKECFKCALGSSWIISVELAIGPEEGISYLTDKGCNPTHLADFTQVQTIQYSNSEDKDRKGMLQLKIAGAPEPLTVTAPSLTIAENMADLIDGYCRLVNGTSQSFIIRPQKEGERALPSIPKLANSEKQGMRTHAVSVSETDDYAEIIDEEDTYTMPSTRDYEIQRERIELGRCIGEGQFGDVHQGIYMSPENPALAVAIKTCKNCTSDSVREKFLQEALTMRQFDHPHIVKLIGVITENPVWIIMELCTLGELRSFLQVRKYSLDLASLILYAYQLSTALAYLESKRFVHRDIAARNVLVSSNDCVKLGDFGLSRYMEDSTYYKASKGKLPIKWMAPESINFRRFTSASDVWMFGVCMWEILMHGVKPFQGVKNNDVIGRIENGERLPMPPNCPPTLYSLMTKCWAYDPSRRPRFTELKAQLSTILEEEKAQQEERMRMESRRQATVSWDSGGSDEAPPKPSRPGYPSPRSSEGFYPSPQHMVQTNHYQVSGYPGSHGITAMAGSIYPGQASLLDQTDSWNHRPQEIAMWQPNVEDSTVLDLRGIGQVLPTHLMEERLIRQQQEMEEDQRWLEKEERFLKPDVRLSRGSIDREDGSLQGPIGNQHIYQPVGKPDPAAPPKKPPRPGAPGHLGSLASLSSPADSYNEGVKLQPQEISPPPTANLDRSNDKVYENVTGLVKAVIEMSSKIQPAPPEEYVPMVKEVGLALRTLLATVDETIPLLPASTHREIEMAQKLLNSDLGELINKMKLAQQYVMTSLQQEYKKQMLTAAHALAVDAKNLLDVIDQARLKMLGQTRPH
Sequence of Follistatin (Homo sapiens) (P19883 whole entry, looked up): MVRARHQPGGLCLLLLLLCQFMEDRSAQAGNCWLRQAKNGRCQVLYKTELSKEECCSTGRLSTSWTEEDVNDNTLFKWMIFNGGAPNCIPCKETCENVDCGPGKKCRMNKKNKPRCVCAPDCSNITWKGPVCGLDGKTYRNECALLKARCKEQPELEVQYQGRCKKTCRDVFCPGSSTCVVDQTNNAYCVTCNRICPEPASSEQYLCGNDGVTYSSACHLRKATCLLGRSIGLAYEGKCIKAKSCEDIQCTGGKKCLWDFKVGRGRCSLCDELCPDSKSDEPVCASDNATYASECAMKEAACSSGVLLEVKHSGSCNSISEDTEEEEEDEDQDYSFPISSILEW
Sequence of Luciferin 4-monooxygenase (Photinus pyralis) (P08659 whole entry, looked up): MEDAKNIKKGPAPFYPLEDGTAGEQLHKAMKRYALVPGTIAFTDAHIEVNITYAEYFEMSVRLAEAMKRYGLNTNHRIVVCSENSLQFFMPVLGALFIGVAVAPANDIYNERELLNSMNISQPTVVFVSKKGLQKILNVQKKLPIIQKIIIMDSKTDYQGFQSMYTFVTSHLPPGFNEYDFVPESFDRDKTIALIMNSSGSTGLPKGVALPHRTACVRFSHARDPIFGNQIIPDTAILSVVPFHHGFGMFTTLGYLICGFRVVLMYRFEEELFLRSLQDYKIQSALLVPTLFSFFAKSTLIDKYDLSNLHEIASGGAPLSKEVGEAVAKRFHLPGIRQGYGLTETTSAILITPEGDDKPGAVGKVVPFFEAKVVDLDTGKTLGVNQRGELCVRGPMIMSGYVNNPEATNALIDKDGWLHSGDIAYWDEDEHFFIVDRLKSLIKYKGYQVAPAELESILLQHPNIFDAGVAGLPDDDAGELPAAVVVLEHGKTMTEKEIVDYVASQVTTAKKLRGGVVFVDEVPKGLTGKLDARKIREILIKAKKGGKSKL
Sequence of Fibroblast growth factor 2 (Homo sapiens) (P09038 whole entry, looked up): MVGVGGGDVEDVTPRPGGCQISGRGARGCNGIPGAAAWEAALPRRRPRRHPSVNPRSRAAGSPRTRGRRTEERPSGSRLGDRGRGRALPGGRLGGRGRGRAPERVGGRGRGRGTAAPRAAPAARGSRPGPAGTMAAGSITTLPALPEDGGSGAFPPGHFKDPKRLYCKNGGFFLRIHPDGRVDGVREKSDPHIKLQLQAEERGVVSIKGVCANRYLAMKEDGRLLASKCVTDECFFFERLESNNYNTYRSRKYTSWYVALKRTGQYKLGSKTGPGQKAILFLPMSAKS
Sequence of Concanavalin-A (Canavalia ensiformis) (P02866 whole entry, looked up): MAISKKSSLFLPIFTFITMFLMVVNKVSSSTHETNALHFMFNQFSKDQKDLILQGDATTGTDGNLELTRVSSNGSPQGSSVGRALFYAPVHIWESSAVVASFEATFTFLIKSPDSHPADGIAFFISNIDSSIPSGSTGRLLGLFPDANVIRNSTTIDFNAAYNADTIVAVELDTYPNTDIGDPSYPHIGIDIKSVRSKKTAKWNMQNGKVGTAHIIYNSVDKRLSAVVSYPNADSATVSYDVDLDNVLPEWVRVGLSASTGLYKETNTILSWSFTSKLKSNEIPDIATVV
Sequence of Albumin (Bos taurus) (P02769 whole entry, looked up): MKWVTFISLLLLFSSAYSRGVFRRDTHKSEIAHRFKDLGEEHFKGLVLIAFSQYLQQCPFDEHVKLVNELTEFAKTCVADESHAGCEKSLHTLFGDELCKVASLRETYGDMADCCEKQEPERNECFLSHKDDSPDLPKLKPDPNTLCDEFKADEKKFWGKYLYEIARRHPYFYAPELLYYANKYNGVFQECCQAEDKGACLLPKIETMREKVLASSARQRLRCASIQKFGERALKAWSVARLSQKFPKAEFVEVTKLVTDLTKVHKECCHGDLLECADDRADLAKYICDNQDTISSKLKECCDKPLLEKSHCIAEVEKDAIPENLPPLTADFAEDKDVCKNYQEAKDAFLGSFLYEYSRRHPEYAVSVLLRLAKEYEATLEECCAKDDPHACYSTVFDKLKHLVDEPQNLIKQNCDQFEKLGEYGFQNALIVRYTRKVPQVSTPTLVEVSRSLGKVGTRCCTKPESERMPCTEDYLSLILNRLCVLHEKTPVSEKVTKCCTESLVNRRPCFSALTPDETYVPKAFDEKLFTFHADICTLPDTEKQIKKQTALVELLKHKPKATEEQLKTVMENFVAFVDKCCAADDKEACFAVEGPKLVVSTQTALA

As for `CC(C)C(=C=CC[C@@H](O)c1ccc(OCCO)cc1)C[C@@H](O)c1ccccn1`, the composite z-score is -0.363 with Albumin (Bos taurus); 0.0553 in assay [2]; -0.13 in [3]; 0.368 in [4]; -0.0995 in assay [5]; 0.33 in assay [6]. The composite z-score in the assay on Sam68 (KHDRBS1) was 0.726; in assay [7] it was 1.38; in assay [8], 0.817; in assay [9], -0.449; in assay [10], -0.251; in [11], -0.542. Besides, the composite z-score in assay [12] is 0.819; in [13] it was 1.58; in assay [14] it was 1.78; with Lefty1, 1.51; in [16], -0.187. For the same compound, the composite Z-score in [1] was 1.24 (inactive). The figures for the z-score in [15] and in [17] were -0.306 and -0.069 (inactive), respectively.

As to `C=CCNC(=O)[C@@H]1[C@H]2C(=O)O[C@H](c3ccccc3)[C@H](c3ccccc3)N2[C@H](c2ccc(O)cc2)[C@@]12C(=O)N(C(=O)OCCOC)c1ccc(C#CCNC(N)=O)cc12`, the composite z-score with Albumin (Bos taurus) is 0.803; in assay [2], -0.0247; in assay [3] it was -0.0393; in [4], 0.552; in assay [5], 0.737; in [6], 0.731. Besides, the composite z-score is 1.16 in the assay on Sam68 (KHDRBS1); 0.155 in [7]; 1.1 in [8]; 0.2 in assay [9]; 1.16 in [10]; 1.23 in [11]. Moreover, the composite z-score in assay [12] turned out to be 0.746; in [13] it was 1.18; in [14] it was 1.45; in the assay with Lefty1, 1.03; in [16], 0.834. Also, in assay [1], the composite Z-score is 0.797 (inactive). Also, the values for the z-score in [15] and in assay [17] were -0.564 and -1.43 (inactive), respectively.

On to `O=C1c2ccccc2[C@](Cc2ccccc2I)(C(=O)NCCN2CCOCC2)[C@H](c2ccc(CO)cc2)N1C1CCCCC1`, for which the composite z-score in the assay with Albumin (Bos taurus) was 0.55; in assay [2] it was 0.323; in assay [3] it was -0.052; in assay [4], 0.548; in [5], 1.41; in [6] it was 0.382. Also, the composite z-score in the assay with Sam68 (KHDRBS1) was 1.31; in [7], 0.67; in assay [8], 1.15; in assay [9], 1.77; in assay [10] it was 1.19; in assay [11], 0.991. Also, the composite z-score stood at 0.927 in assay [12]; 1.34 in assay [13]; 0.804 in assay [14]; 1.36 in the assay with Lefty1; 1.16 in [16]. Besides, the composite Z-score in assay [1] is 0.424 (inactive). In addition, the values for the z-score in [15] and in [17] were 1.34 and -0.147 (inactive), respectively.

As for `COC(=O)[C@@]1(Cc2ccc(F)cc2)[C@H]2c3cc(C(=O)N(C)C)n(Cc4cc(F)c(F)c(F)c4)c3C[C@H]2CN1C(=O)c1ccccc1`, the composite z-score in the assay with Albumin (Bos taurus) was 0.935; in assay [2] it was 0.672; in [3], 0.214; in assay [4], 0.613; in [5], 2.37; in [6], 0.351. Moreover, the composite z-score was 1.13 in the assay with Sam68 (KHDRBS1); -0.0618 in [7]; 1.13 in assay [8]; 1.13 in [9]; 1.21 in assay [10]; 0.538 in [11]. The composite z-score in assay [12] is 0.711; in [13], 1.02; in assay [14], -0.0402; in the assay with Lefty1, -0.788; in assay [16] it was 0.704. Besides, in assay [1], the composite Z-score is 0.0144 (inactive). In addition, the z-score in [15] was 0.918; in [17] it was 2.37 (inactive).

With `COCCOC(=O)N1C(=O)[C@@]2(c3cc(C#CCNC(N)=O)ccc31)[C@H](C(=O)N1CCN(c3ncccn3)CC1)[C@H]1C(=O)O[C@H](c3ccccc3)[C@H](c3ccccc3)N1[C@@H]2c1ccc(OCCO)cc1`, the composite z-score with Albumin (Bos taurus) was 0.521; in assay [2], 0.185; in assay [3], -0.108; in [4], 0.193; in assay [5] it was 1.48; in [6], 0.437. The composite z-score in the assay with Sam68 (KHDRBS1) was 1.29; in assay [7], 0.0879; in [8] it was 1; in [9], 0.549; in assay [10], 1.12; in [11], -0.171. Also, the composite z-score is 0.931 in assay [12]; 1.12 in [13]; 0.674 in assay [14]; 0.465 in the assay with Lefty1; 0.723 in assay [16]. Further, the composite Z-score in [1] was 0.242 (inactive). Further, the z-score in assay [15] is -1.25; in [17], -1.47 (inactive).

For the origin of these results see PubChem BioAssay.
